Measurements published in PubChem BioAssay (NCATS).
Inconclusive results are not listed. Activity calls are given as the source filed them. Unless noted, calls come from the whole dose curve; as a rule, active = well fitted curve in the direction sought with a large enough effect; inconclusive = small, poorly fitted or top-dose-only effect, or another doubt; inactive = no such curve, though single readings can be large; an effect the other way counts as inactive or inconclusive.

Assays:
[1] = molecular target: Lysosomal acid glucosylceramidase (Homo sapiens) (UniProt P04062); experiment: Glucocerebrosidase-p2 (AID 348; in the data active = potency below about 10 µM; note: potency is the fitted concentration of half-maximal effect); conditions: purified GBA, blue fluorogenic substrate, 40 min
Method in brief: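 Normal human glucocerebrosidase (0.2 nM) with blue fluorogenic substrate (80 uM final) in citrate/phosphate pH 5.9 with 10mM sodium taurocholate, 0.01% tween-20; 40 min RT, NaOH/glycine stop; fluorescence Ex 365/Em 440; AC50 from a titration from 0.6 nM upwards.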

[2] = molecular target: Cytochrome P450 1A2 (Homo sapiens) (UniProt P05177); experiment: p450-cyp1a2 (AID 410; calls by dose curve; note: potency is the fitted concentration of half-maximal effect;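 for activity change, negative = inhibition: -100% = full effect of reference inhibitor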); conditions: recombinant CYP1A2, luciferin-ME demethylation, luminescence; series mostly up to 57 µM
Method in brief: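 O-Demethylation of luciferin 6' methyl ether by human CYP1A2 is monitored as luciferase luminescence. Substrate sits at Km (100uM); enzyme is 20nM. Values are scaled to 57 uM furafylline as maximal inhibition.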

[3] = NFAT Signaling Pathway (AID 444; active = well fitted curve in either direction with a large enough effect, not every such curve was filed as active;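 note: carbachol stimulus at about its EC50 of 1 µM final; % is set by controls: 0 for no effect and ±100 for the full control effect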); conditions: Jurkat NFAT-bla M1, carbachol, beta-lactamase ratio, 5 h; at 7.69 µM (top of the series) unless noted
Method in brief: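 Read-out: CCF4 FRET ratio (460 nm/530 nm) after 1 h RT dye loading, used for %activity and AC50 from titration series. Cells: Jurkat NFAT-β-lactamase/M1 line, treated with compound plus 1 uM carbachol for 5 h, 37 °C.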

[4] = Stat Signaling Pathway (AID 446; active = well fitted curve in either direction with a large enough effect, not every such curve was filed as active;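 note: ME-180 cervical cancer cells given 40 pM IL-6 alongside compound; SIE-controlled beta-lactamase reporter measured as 460/530 nm FRET emission ratio; % is set by controls: 0 for no effect and ±100 for the full control effect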); conditions: ME-180 SIE beta-lactamase reporter, IL-6 stimulated, 5 h; at 7.69 µM (top of the series) unless noted
Method in brief: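 FRET read-out (405 nm excitation, 460/530 nm emission) of a beta-lactamase reporter under a STAT-inducible element in ME-180 cervical carcinoma cells. Cells with compound receive 40 pM IL-6 for 5 h. Values are normalised to AC90 stimulation and AC90 JAK-inhibitor controls.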

[5] = molecular target: Glucocorticoid receptor (Homo sapiens) (UniProt P04150); experiment: GR-GFP Redistribution (AID 450;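 active = compounds whose dose series gives a full or clear partial fitted curve of increased nuclear translocation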; note: potency is the fitted concentration of half-maximal effect); conditions: U2OS GR-GFP nuclear translocation, laser cytometry, 2 h
[6] = molecular target: Glucocorticoid receptor (Homo sapiens) (UniProt P04150); experiment: GR-EFC Redistribution (AID 451; calls by dose curve; note: potency is the fitted concentration of half-maximal effect); conditions: CHO-K1 GR-EFC translocation, beta-gal luminescence, 2 h
Method in brief: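 Translocation of GR-ED fusion to nuclear EA restores b-gal, read by luminescence after 1 h room-temperature detection. Engineered CHO-K1 biosensor cells, 1,000/well, exposed 2 h at 37 C to titrations up to 46 uM final.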

[7] = molecular target: Cytochrome P450 3A4 (Homo sapiens) (UniProt P08684); experiment: qHTS Assay for Inhibitors and Substrates of Cytochrome P450 3A4 (AID 884); conditions: recombinant CYP3A4, Luciferin-PPXE luminescence; series mostly up to 57.1 µM; note: potency is the fitted concentration of half-maximal effect; nearly all actives have a fitted effect of over 50% in size
Method in brief: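 Luminescent readout of luciferin produced by CYP3A4 (20 nM) dealkylation of Luciferin-PPXE, 25 uM (its KM). NADPH-driven reaction ran 60 min at RT after 10 min compound preincubation; data scaled to 57 uM ketoconazole as 100% inhibition.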

[8] = molecular target: Cytochrome P450 3A4 (Homo sapiens) (UniProt P08684); experiment: qHTS Assay for Activators of Cytochrome P450 3A4 (AID 885); conditions: recombinant CYP3A4, Luciferin-PPXE luminescence, 60 min; series mostly up to 57.1 µM; note: nearly all actives have a fitted effect of over 65% in size
Method in brief: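 Luminescent readout of luciferin formed from 25 uM Luciferin-PPXE (KM level) by 20 nM CYP3A4 in 200 mM KPO4, with 60 min NADPH-driven reaction at room temperature after 10 min compound exposure. Ketoconazole (57 uM) defined 100% inhibition.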

[9] = Primary qHTS for small molecule stabilizers of the endoplasmic reticulum resident proteome: Secreted ER Calcium Modulated Protein (SERCaMP) assay (AID 1508630); conditions: SH-SY5Y GLuc-SERCaMP (Gaussia luciferase released on ER calcium loss) secretion, thapsigargin, luminescence; series mostly up to 38.4 µM; note: % is set by controls: 0 for no effect and ±100 for the full control effect
Method in brief: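 The SH-SY5Y reporter protocol was run at 3 concentrations up to 38.3 uM (primary) or 11 concentrations (follow-up): 16 h compound, 100 nM thapsigargin for 4 h, then extracellular luciferase luminescence.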

[10] = molecular target: 3',5'-cyclic-AMP phosphodiesterase 4B (Homo sapiens) (UniProt Q07343); experiment: qHTS Assay for Inhibitors of PDE-IV (AID 607; active = well fitted activation curve with a large enough effect in the main read-out, with a control signal flat, not every such curve was filed as active; note: % of control where 0% means no effect); conditions: HEK293 ACTOne CNG channel cells, membrane potential fluorescence; series mostly up to 22.9 µM
Method in brief: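 Cell-based read-out of cAMP via a modified cyclic nucleotide-gated channel and membrane potential dye (535/590 nm) in HEK293 cells expressing PDE4 endogenously. Compounds tested up to 22.9 uM final; 100 uM RO 20-1724 reference.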

[11] = molecular target: Mitogen-activated protein kinase 10 (Mus musculus) (UniProt Q61831); experiment: JNK3 AlphaScreen Assay (AID 530; active = well fitted curve in either direction with a large enough effect, not every such curve was filed as active;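 note: kinase came from lysate of stimulated human HepG2 cells; signal reports phosphorylation of biotinylated GST-cJun 1-79 at Ser73 with 10 µM ATP; % is set by controls: 0 for no effect and ±100 for the full control effect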); conditions: JNK3 lysate, c-Jun phosphorylation; series mostly up to 57.1 µM
Method in brief: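 qHTS titrations with 15 min compound pre-incubation before adding ATP (10 uM final). Read-out: AlphaScreen of Ser73-phosphorylated biotin-GST-cJun using HepG2 lysate JNK3 activated by IL-1β and TNFα.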

[12] = qHTS Assay for Identification of Small Molecule Agonists for Hypoxia Response Element Signaling Pathway (AID 914; active = well fitted activation curve with a large enough effect in the signal ratio, with a control signal flat, not every such curve was filed as active; the % refers to the signal ratio; note: potency is the fitted concentration of half-maximal effect); conditions: ME-180 HRE-bla reporter, beta-lactamase ratio, CoCl2, 17 h; activation: hits give high values
Method in brief: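 Read-out: CCF4 FRET ratio of 460nm to 530nm emission (excitation 405nm) after 2.5 hours at room temperature, taken from HRE-bla ME-180 cells that had been exposed to compound and EC50 CoCl2 for 17 hours.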

[13] = molecular target: Cytochrome P450 2C9 (Homo sapiens) (UniProt P11712); experiment: qHTS Assay for Inhibitors and Substrates of Cytochrome P450 2C9 (AID 883); conditions: recombinant CYP2C9, luciferin-H luminescence, 60 min; series mostly up to 57.1 µM; note: nearly all actives have a fitted effect of over 60% in size; note: potency is the fitted concentration of half-maximal effect
Method in brief: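 Turnover of Luciferin-H (100uM, KM) by 10nM human CYP2C9 was measured over 60 min at 37C with NADPH regeneration; inhibitors and some substrates reduce luminescence. Data normalized to sulphaphenazole 57uM.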

[14] = Confirmation and Secondary Assay for Modulators of Hemoglobin Beta Chain Splicing at IVS2 654 locus (AID 910); conditions: HeLa EGFP-654 splicing reporter, GFP fluorescence, 48 h; series mostly up to 38.3 µM;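 note: HeLa cells stably carrying EGFP split by mutant beta-globin IVS2-654 intron; per-well total GFP intensity by laser scanning cytometry after 2-day treatment; % of control where 0% means no effect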
Method in brief: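 Readout: per-well total peak green fluorescence (488 nm ex, 500–520 nm em) from objects 5–250 µm, reflecting correct splicing of an EGFP-654 reporter. Compounds were applied for 2 days at 37 °C to overnight-plated HeLa EGFP-654 cells; controls were DMSO and 500 nM IVS2-654 PNA.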

[15] = Confirmation and Secondary Assay for Modulators of Hemoglobin Beta Chain Splicing at IVS2 705 locus (AID 930); conditions: HeLa EGFP-705 splicing reporter, GFP fluorescence, 48 h; series mostly up to 38.3 µM;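 note: HeLa cells stably expressing the EGFP-705 splicing reporter; GFP fluorescence per well restored by corrected splicing of the IVS2-705 intron in EGFP; % of control where 0% means no effect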
Method in brief: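 HeLa EGFP-705 reporter; 500 cells/well, o/n 37C 5% CO2; cpd 2 d; 488 ex/500-520 em laser scan; total peak GFP intensity/well. Ref: 500 nM […] antisense PNA.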

[16] = AP1 Signaling Pathway (AID 357; active = well fitted curve in either direction with a large enough effect, not every such curve was filed as active); conditions: ME-180 (cervical carcinoma) AP-1-bla reporter, EGF-induced, beta-lactamase ratio, 5 h; at 7.69 µM (top of the series) unless noted
Method in brief: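 Beta-lactamase reporter under AP-1 response element, ME-180 background. Stimulus: EC50 EGF. Compound exposure 5 h, 37 °C. Detection: CCF4, 2.5 h RT, 460/530 nm. Values: AC50 from titration.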

Sequence of Cytochrome P450 3A4 (Homo sapiens) (P08684 whole entry, looked up): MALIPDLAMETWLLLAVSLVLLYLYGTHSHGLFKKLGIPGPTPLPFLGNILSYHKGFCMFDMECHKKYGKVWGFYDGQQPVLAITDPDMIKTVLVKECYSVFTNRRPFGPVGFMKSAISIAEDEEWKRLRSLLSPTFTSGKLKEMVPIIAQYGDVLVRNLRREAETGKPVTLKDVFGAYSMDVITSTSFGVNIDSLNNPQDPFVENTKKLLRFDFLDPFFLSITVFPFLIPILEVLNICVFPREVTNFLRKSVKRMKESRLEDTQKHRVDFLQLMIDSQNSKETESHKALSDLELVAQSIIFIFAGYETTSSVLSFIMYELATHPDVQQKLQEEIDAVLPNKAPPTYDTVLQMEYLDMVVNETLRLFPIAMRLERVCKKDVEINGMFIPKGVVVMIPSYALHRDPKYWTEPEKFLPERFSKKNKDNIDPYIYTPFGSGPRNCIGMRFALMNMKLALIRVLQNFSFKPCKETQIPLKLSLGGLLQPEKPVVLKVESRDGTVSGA
Sequence of Cytochrome P450 2C9 (Homo sapiens) (P11712 whole entry, looked up): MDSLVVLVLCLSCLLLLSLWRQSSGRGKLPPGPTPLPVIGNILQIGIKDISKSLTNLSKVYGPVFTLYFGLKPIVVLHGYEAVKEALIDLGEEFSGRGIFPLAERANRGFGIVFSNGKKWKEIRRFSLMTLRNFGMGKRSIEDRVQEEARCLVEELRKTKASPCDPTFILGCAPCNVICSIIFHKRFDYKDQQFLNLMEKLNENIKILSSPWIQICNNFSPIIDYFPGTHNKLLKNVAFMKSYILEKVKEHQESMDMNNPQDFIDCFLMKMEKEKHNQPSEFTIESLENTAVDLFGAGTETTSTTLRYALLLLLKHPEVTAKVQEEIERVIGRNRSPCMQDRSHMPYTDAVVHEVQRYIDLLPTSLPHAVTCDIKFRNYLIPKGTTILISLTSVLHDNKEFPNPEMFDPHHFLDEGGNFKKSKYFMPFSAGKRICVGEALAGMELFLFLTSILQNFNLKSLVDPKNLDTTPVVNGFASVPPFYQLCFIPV
Sequence of Lysosomal acid glucosylceramidase (Homo sapiens) (P04062 whole entry, looked up): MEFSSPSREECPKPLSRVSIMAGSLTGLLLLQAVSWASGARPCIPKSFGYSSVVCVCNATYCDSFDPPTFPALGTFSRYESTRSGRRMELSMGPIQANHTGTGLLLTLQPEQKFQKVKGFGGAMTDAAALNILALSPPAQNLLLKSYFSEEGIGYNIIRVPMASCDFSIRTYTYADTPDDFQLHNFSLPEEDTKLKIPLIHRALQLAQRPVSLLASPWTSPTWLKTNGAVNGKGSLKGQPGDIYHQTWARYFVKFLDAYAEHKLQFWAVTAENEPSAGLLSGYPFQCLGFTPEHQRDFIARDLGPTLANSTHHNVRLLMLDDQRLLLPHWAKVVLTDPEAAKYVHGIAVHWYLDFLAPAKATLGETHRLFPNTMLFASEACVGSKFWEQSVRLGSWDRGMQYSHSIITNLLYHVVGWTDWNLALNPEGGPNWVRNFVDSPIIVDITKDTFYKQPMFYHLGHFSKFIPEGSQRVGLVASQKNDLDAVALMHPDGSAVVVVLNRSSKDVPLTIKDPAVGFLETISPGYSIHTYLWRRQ
Sequence of Glucocorticoid receptor (Homo sapiens) (P04150 whole entry, looked up, the tested form may be a part): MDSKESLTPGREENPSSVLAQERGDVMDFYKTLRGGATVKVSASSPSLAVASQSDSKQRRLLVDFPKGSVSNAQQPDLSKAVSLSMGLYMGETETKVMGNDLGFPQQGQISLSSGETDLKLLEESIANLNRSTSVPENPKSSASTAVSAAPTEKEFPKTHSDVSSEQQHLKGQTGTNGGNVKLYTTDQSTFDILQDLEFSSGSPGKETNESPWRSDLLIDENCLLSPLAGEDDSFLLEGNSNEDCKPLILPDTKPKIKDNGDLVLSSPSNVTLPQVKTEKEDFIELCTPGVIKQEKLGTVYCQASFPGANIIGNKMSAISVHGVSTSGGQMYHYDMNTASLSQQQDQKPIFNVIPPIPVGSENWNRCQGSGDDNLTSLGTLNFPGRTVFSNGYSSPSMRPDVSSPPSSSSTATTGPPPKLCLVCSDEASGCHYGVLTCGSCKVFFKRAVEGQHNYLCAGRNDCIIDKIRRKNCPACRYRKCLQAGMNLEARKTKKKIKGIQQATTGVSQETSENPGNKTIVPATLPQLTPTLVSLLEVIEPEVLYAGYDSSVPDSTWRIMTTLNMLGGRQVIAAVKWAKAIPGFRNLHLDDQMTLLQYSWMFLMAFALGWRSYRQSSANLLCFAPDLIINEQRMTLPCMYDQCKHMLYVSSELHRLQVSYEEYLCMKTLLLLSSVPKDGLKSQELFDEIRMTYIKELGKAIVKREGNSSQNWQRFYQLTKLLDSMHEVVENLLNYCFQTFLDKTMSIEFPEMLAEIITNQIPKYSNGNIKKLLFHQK
Sequence of 3',5'-cyclic-AMP phosphodiesterase 4B (Homo sapiens) (Q07343 whole entry, looked up): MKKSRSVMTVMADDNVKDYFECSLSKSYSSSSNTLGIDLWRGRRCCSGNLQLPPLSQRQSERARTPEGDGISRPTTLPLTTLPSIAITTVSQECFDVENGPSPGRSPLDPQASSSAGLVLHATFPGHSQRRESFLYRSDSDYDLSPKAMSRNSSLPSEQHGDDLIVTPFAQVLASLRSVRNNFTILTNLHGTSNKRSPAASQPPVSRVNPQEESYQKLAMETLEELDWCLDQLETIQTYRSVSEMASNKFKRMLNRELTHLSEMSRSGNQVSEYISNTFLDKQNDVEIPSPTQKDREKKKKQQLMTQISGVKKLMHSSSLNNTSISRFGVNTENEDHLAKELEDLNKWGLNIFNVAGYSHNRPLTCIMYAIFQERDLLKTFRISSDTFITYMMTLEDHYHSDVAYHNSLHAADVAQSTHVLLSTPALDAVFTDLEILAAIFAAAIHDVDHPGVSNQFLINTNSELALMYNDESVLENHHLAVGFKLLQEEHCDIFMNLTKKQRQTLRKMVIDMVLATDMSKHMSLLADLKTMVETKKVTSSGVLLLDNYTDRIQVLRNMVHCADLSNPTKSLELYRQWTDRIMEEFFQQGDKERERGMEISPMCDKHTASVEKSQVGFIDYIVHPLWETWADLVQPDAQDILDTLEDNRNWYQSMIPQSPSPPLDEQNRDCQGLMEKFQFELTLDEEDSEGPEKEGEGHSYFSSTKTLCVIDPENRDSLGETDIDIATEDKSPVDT
Sequence of Cytochrome P450 1A2 (Homo sapiens) (P05177 whole entry, looked up): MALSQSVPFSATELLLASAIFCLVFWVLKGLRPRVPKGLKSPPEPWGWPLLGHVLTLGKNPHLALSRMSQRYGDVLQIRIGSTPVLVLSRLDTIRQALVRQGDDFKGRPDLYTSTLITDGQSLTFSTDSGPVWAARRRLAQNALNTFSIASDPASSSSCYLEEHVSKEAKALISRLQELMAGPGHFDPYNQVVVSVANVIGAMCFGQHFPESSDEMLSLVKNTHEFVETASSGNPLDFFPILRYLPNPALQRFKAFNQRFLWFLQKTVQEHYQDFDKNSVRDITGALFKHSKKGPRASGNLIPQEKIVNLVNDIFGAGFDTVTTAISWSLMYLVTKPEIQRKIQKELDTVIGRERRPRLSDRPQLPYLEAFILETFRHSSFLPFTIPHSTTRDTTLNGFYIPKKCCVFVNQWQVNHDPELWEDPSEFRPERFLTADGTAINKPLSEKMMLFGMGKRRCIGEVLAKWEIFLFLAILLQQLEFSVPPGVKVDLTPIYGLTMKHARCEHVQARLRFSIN

COc1cccc(Cn2c(=O)c(-c3ccccc3)nc3cnc(N(C)C)nc32)c1
inactive: Potency [1] > 11.4 µM | activity change, negative = inhibition [3] -16.4% | activity, negative = inhibition [4] 11.4% | Potency [5] > 9.22 µM | Potency [6] > 46 µM | Potency [8] | outcome [9]
active: Potency [2] 10 µM | Potency [7] 6.31 µM

O=C(Oc1ccccc1)N1CCC2(CCCN(c3ncccn3)C2)CC1
inactive: Potency [1] > 11.4 µM | activity change, negative = inhibition [3] -6.42% | activity, negative = inhibition [4] -23.6% | Potency [6] > 46 µM | Potency [10] | outcome [9]
active: Potency [2] 10 µM

O=C(Nc1ccccc1)N1CCCC2(CCN(C(=O)c3cnccn3)CC2)C1
inactive: Potency [1] > 11.4 µM | Potency [2] | activity change, negative = inhibition [3] 15.7% | activity, negative = inhibition [4] 2.67% | Potency [6] > 46 µM | Potency [11] | Potency [10] | Potency [8] | outcome [9]

CCNc1ncc2nc(-c3ccc(Cl)cc3)c(=O)n(-c3ccccc3)c2n1
inactive: Potency [1] > 11.4 µM | Potency [5] > 9.22 µM | Potency [6] > 46 µM | Potency [11] | outcome [9]
active: Potency [2] 1 µM

COc1ccc(-c2nc3cnc(N(C)C)nc3n(CCc3ccccc3)c2=O)cc1
inactive: Potency [1] > 11.4 µM | Potency [6] > 46 µM | Potency [10] | outcome [9]
active: Potency [2] 1.26 µM | activity, negative = inhibition [4] 121% [activator] | Potency [12] 0.794 µM

O=c1c(-c2cccs2)nc2cnc(Oc3cccc(Cl)c3)nc2n1C[C@H]1CCCO1
active: Potency [2] 3.16 µM | Potency [13] 3.16 µM | Potency [12] 3.16 µM
inactive: Potency [1] > 11.4 µM | Potency [5] > 9.22 µM | Potency [6] > 46 µM | Potency [10] | Potency [8] | outcome [9]

Cn1c(=O)cnc2cnc(Nc3ccccc3)nc21
active: Potency [2] 2 µM
inactive: Potency [1] > 11.4 µM | activity change, negative = inhibition [3] -6.55% | activity, negative = inhibition [4] -16.6% | Potency [5] > 9.22 µM | Potency [6] > 46 µM | Potency [8] | outcome [9]

COc1ccccc1CNc1cc(-c2cccc(NS(C)(=O)=O)c2)ncn1
inactive: Potency [1] > 11.4 µM | activity change, negative = inhibition [3] -3.65% | activity, negative = inhibition [4] -1.76% | Potency [5] > 46 µM | Potency [6] > 46 µM | Potency [11] | Potency [10] | activity change, negative = inhibition [13] 33% [at 2.29 µM] | Potency [8] | Potency [14] | outcome [15] | outcome [9]
active: Potency [2] 15.8 µM | Potency [7] 5.01 µM

O=C(c1csnn1)N1CCC2(CCCN(c3ccc(-c4ccccc4)cc3)C2)CC1
active: Potency [7] 7.94 µM
inactive: Potency [1] > 11.4 µM | Potency [2] | activity change, negative = inhibition [3] -15.8% | activity, negative = inhibition [4] 1.9% | Potency [6] > 46 µM | Potency [11] | Potency [10] | Potency [8] | outcome [9]

COc1cccc(Cn2c(=O)c(-c3cccs3)nc3cnc(N4CCN(C)CC4)nc32)c1
active: Potency [2] 5.01 µM | activity change, negative = inhibition [3] 160% [activator]
inactive: Potency [1] > 11.4 µM | Potency [5] > 9.22 µM | Potency [6] > 46 µM | Potency [10] | Potency [13] | Potency [8] | outcome [9]

COc1ccccc1CNc1nc(-c2ccc(N(C)C)cc2)nc2ccccc12
active: Potency [2] 2.51 µM | Potency [7] 3.16 µM
inactive: activity change, negative = inhibition [16] 1.38% | activity change, negative = inhibition [3] -29.6% | activity, negative = inhibition [4] 20.3% | Potency [5] > 46 µM | Potency [6] > 46 µM | Potency [11] | Potency [10] | Potency [8] | Potency [14] | outcome [15] | outcome [9]

CC(C)NC(=O)N1CC[C@@]2(CCCN(C(=O)c3ccco3)C2)C1
inactive: activity change, negative = inhibition [16] -6.33% | activity change, negative = inhibition [3] 5.58% | activity, negative = inhibition [4] 8.1% | Potency [6] > 46 µM | Potency [11] | Potency [10] | outcome [9]
